Consider 14 compounds from PubChem BioAssay.

The nature of test [1]: inhibitors of TNFa-induced NFkB p65 translocation, primary screen, imaging, HUVEC, MLSMR starter and 10KST1 sets (AID 438;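 active = inhibition above 20% together with a positive visual image hit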;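 note: compound added about 3h40 before a 20 min TNFalpha stimulation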;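 for inhibition: signal is the nuclear over cytoplasmic p65 intensity ratio per well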). Particulars: HUVEC TNFa-induced p65 nuclear translocation; cell count: measured here: nuclei count (cytotoxicity indicator), at 2.08 µM; inhibition: at 2 µM, stronger effect = higher value, 0% TNFa-plus-vehicle, 100% no-TNFa wells.
The nature of test [2]: reduction of polyQ htt aggregates in cells – imaging, exon1htt(103Q)mCFP cells, high-content imaging, primary screen (AID 483).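 For nuclei count: percent of the per-plate median nuclei count of sample wells.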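 Note: compound exposure lasted 3 days before fixation.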 Particulars: exon1htt(103Q)mCFP cell line, aggregate imaging, at 2 µM; inhibition of aggregation: stronger effect = higher value; nuclei count: measured here: cell count, toxicity.
A short description of test [3]: endothelial E-selectin expression blockers – imaging, HUVEC, immunofluorescence, MLSMR starter and 10KST1 sets, primary screen (AID 487;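 active = visually confirmed hit in the image check and inhibition above 20%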;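 for inhibition: signal is fraction of cell area covered by stained E-selectin grains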;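 for nuclei count: 100% = median nuclei count of all wells on the same plate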). Particulars: HUVEC TNFalpha-induced E-selectin immunofluorescence imaging, at 2 µM; inhibition: stronger effect = higher value; nuclei count: measured here: cell number, toxicity.
In test [4] the target is Voltage-gated potassium channel subunit beta-2 (Rattus norvegicus) (UniProt P62483). As to the kind of experiment: inhibitors of rat Kvbeta2 reductase activity – biochemical, NADPH fluorescence, primary screen (AID 622;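 active = fluorescence slope higher than the sample average by over 3 SD, cut at about -0.22 in these data, passing the limit was not always enough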;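 note: slope of raw intensity against log time taken from 70 to 1610 s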). Particulars: recombinant KvBeta, 4-cyanobenzaldehyde reduction, at 10 µM, stronger effect = higher value.
Voltage-gated potassium channel subunit beta-2 (Rattus norvegicus), sequence (P62483 whole entry, looked up): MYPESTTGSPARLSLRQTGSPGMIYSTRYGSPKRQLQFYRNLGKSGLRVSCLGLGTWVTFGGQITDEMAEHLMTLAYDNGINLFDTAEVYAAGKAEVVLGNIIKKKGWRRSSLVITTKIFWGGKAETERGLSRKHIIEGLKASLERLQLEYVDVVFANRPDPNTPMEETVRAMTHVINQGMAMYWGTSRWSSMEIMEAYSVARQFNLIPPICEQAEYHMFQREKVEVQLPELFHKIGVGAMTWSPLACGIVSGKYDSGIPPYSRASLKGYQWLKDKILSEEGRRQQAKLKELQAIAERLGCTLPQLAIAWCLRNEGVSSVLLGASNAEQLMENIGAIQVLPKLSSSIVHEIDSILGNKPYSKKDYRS
Test [5] has the same target. Put plainly: enhancers of rat Kvbeta2 NADPH turnover – biochemical, NADPH fluorescence, primary screen (AID 623;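 active = NADPH fluorescence slope more negative than the mean of all samples by about 3 SD, 99.7% confidence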;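 note: fluorescence intensity change per second fitted from 20 to 320 s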). Particulars: Recombinant KvBeta, NADPH fluorescence decrease slope, 10 min; at 10 µM; stronger effect = lower value.
In test [6] the target is Alpha-2C adrenergic receptor (Homo sapiens) (UniProt P18825). As to the kind of experiment: compounds altering alpha2C-coupled GIRK flux – cell-based, HEK293 alpha2C/GIRK1/2, thallium flux, primary screen (AID 624;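 active = fluorescence slope after compound addition differing from the mean of all screened samples at 99.7% confidence, in either direction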;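 note: slope of fluorescence ratio to pre-addition baseline per second over 15 to 24 s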). The following applies: thallium flux BTC fluorescence, at 10 µM, actives lie on both sides.
Alpha-2C adrenergic receptor (Homo sapiens), sequence (P18825 whole entry, looked up): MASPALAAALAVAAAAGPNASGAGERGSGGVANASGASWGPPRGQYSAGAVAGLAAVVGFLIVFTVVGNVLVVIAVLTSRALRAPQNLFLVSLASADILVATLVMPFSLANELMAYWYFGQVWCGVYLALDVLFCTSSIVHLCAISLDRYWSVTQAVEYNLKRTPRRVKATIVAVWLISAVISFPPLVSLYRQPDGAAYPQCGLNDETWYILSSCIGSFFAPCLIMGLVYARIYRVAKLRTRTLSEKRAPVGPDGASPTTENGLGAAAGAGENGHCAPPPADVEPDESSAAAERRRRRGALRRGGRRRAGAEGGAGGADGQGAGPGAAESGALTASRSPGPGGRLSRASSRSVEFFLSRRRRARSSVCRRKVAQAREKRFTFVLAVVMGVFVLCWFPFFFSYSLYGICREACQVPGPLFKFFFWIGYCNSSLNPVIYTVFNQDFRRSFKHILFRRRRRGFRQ
A short description of test [7]: blockers of RIG-like receptor reporter activation – cell-based, Sendai virus stimulus, luciferase, 10K MLSCN set, TLR/RLR signaling modifier project, primary screen (AID 602276;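 active = inhibition at or above 50% at 10 µM; inactive = inhibition below 50%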;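 note: firefly luciferase from ISG56 promoter only with Renilla not read in this screen; 0% = Sendai virus plus DMSO and 100% = medium plus DMSO without virus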). Particulars: HEK293 RL24 IRF3 luciferase reporter, at 10 µM, stronger effect = higher value.
Test [8] can be described thus: TLR3 IRF3 reporter activation blockers – cell-based, poly I:C stimulus, luciferase, 10K MLSCN set, primary screen (AID 602277;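 active = inhibition of the reporter signal at or above 50%; inactive = inhibition below 50%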). Particulars: HEK293-TLR3 RL24 IRF3 luciferase reporter, at 10 µM, stronger effect = higher value. On the technique in general: A reporter such as luciferase makes a cellular process visible.

Calls of active or inactive are those of the source.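 Rule for the calls, unless noted: active = visual image review flags a hit and inhibition of aggregation exceeds 20%; inconclusive = visual hit but inhibition at or below 20%; inactive = no hit on visual image review.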

With `O=C(NCC1CCCO1)C1CCCN(Cc2cnn(-c3ccccc3)c2-n2cccc2)C1` (centres undefined), in test [1], the cell count was 292. Moreover, the inhibition in test [1] is 0.8% (inactive); in test [3], -10.5% (inactive); in test [7], -11.1% (inactive); in test [8] it was -10.8% (inactive). The inhibition of aggregation in test [2] is 5.3% (inactive). The results for the nuclei count in test [2] and in test [3] were 86.3% and 92.7%, respectively. Further, the fluorescence slope in test [4] was -0.39 (inactive). Further, the NADPH fluorescence slope in test [5] was 3.8e-06 (inactive). Also, the slope in test [6] was 0.0039 (inactive).

On to `O=C(NC(=O)c1cccc(F)c1)OC[C@@H]1CCCN2CCCC[C@H]12`, for which, in test [1], the cell count was 600. The inhibition in test [1] is -5.8% (inactive); in test [3], -55.2% (inactive); in test [7], 8.41% (inactive); in test [8], 28.6% (inactive). For the same compound, the inhibition of aggregation in test [2] is -12.4% (inactive). Moreover, the results for the nuclei count in test [2] and in test [3] were 77.9% and 113%, respectively. The fluorescence slope in test [4] is -0.491 (inactive). For the same compound, the NADPH fluorescence slope in test [5] is 1.1e-05 (inactive). Besides, in test [6], the slope is 0.00714 (inactive).

Consider `C[C@H](NC(=O)NCc1cccs1)C(=O)O`, for which the cell count in test [1] worked out at 378. Also, the inhibition in test [1] is 4.3% (inactive); in test [3], -52.5% (inactive); in test [7], 5.25% (inactive); in test [8] it was 4.63% (inactive). Besides, the inhibition of aggregation in test [2] was -9.8% (inactive). Further, the nuclei count in test [2] came out at 102%; in test [3], 72.1%. For the same compound, the fluorescence slope in test [4] was -0.576 (inactive). Also, in test [5], the NADPH fluorescence slope was -5.7e-05 (inactive). Also, the slope in test [6] is 0.00368 (inactive).

Regarding `C(=N\c1c(-c2ccccc2)nc2n1CCS2)/c1ccccc1`, the cell count in test [1] was determined as 594. Also, the inhibition in test [1] was -22.1% (inactive); in test [3] it was 18.8% (inactive); in test [7], 0.61% (inactive); in test [8], 10.6% (inactive). Further, the inhibition of aggregation in test [2] is -0.7% (inactive). In addition, the values for the nuclei count in test [2] and in test [3] were 86% and 43.9%, respectively. The fluorescence slope in test [4] is -0.458 (inactive). The NADPH fluorescence slope in test [5] was -3.7e-05 (inactive). Moreover, in test [6], the slope was 0.00231 (inactive).

Turning to `Fc1ccc(-n2c(Cc3ccccc3)nnc2SCc2nc(-c3cccs3)no2)cc1`, in test [1], the cell count was determined as 466. Further, the inhibition is 2.5% (inactive) in test [1], -52.5% (inactive) in test [3], -1.69% (inactive) in test [7] and 1.22% (inactive) in test [8]. Further, the inhibition of aggregation in test [2] was 0.1% (inactive). In addition, the nuclei count in test [2] was 86.5%; in test [3], 108%. Further, the fluorescence slope in test [4] was -0.63 (inactive). For the same compound, in test [5], the NADPH fluorescence slope was -4.2e-05 (inactive). Further, the slope in test [6] was 0.00381 (inactive).

Take `CC(O)c1cc2c(cc1NC(=O)c1cnn3c1NC(c1ccco1)CC3C(F)(F)F)OCO2` (centres undefined): the cell count in test [1] stood at 656. Also, the inhibition is 8.7% (inactive) in test [1], -56.3% (inactive) in test [3], 9.47% (inactive) in test [7] and 20.2% (inactive) in test [8]. Further, in test [2], the inhibition of aggregation is -12% (inactive). Besides, the nuclei count in test [2] worked out at 109%; in test [3], 98.9%. In addition, the fluorescence slope in test [4] is -0.583 (inactive). In addition, in test [5], the NADPH fluorescence slope is 3.4e-05 (inactive). Moreover, the slope in test [6] was 0.00628 (inactive).

Regarding `CCOC(=O)CSc1nnc(NCC(=O)OC(C)C)c(=O)[nH]1`, the cell count in test [1] worked out at 634. For the same compound, the inhibition in test [1] is 7.2% (inactive); in test [3], -81.4% (inactive); in test [7] it was 9.31% (inactive); in test [8], 3.05% (inactive). The inhibition of aggregation in test [2] is 3.7% (inactive). The results for the nuclei count in test [2] and in test [3] were 100% and 144%, respectively. Besides, the fluorescence slope in test [4] was -0.573 (inactive). In addition, in test [5], the NADPH fluorescence slope is 3.9e-05 (inactive). Moreover, the slope in test [6] was 0.00694 (inactive).

For `Cn1c(=O)[nH]c(=O)c2c1nc(N1CCNCC1)n2CCOc1ccccc1`, the cell count in test [1] is 321. The inhibition in test [1] is -3.8% (inactive); in test [3], -91.3% (inactive); in test [7], -11.6% (inactive); in test [8], 1.53% (inactive). For the same compound, the inhibition of aggregation in test [2] is 2.5% (inactive). The results for the nuclei count in test [2] and in test [3] were 104% and 124%, respectively. Also, in test [4], the fluorescence slope is -0.513 (inactive). Further, the NADPH fluorescence slope in test [5] is 4.4e-05 (inactive). The slope in test [6] is 0.00611 (inactive).

Take `COC(=O)c1cc2ccsc2n1Cc1nc(-c2ccc(OC)cc2)oc1C`: the cell count in test [1] was determined as 622. Besides, the inhibition is -17% (inactive) in test [1], -66.3% (inactive) in test [3], -25.1% (inactive) in test [7] and -56.7% (inactive) in test [8]. Besides, the inhibition of aggregation in test [2] is -22% (inactive). The nuclei count in test [2] was 120%; in test [3], 109%. In addition, the fluorescence slope in test [4] was -0.347 (inactive). The NADPH fluorescence slope in test [5] is -2.6e-05 (inactive). In test [6], the slope is 0.00726 (inactive).

`CCOC(=O)N1CCC(N2C(=O)c3ccc(C(=O)NCc4ccco4)cc3C2=O)CC1`: the cell count in test [1] was found to be 646. For the same compound, the inhibition in test [1] was -6.1% (inactive); in test [3], -40.8% (inactive); in test [7] it was 7.39% (inactive); in test [8] it was 26.2% (inactive). In addition, the inhibition of aggregation in test [2] was 0.7% (inactive). Moreover, the nuclei count in test [2] came out at 96.3%; in test [3], 126%. In addition, the fluorescence slope in test [4] was -0.59 (inactive). Further, the NADPH fluorescence slope in test [5] is -2.2e-06 (inactive). The slope in test [6] was 0.00518 (inactive).

On to `CCOc1cccc(OCCCCn2ccnc2)c1`, for which the cell count in test [1] worked out at 339. Further, the inhibition in test [1] is -3.1% (inactive); in test [3], -124% (inactive); in test [7], 9.17% (inactive); in test [8], 21.4% (inactive). The inhibition of aggregation in test [2] is -7.7% (inactive). The results for the nuclei count in test [2] and in test [3] were 99% and 114%, respectively. The fluorescence slope in test [4] was -0.36 (inactive). In addition, the NADPH fluorescence slope in test [5] is 5e-05 (inactive). Besides, the slope in test [6] is 0.00579 (inactive).

As for `Cc1noc(C(=O)Nc2ccc3c(c2)OCO3)c1Cl`, the cell count in test [1] stood at 763. In addition, the inhibition in test [1] was 0% (inactive); in test [3] it was -40.9% (inactive); in test [7], -21.3% (inactive); in test [8], -27.6% (inactive). Besides, the inhibition of aggregation in test [2] was -14.1% (inactive). Moreover, the figures for the nuclei count in test [2] and in test [3] were 129% and 108%, respectively. For the same compound, the fluorescence slope in test [4] was -0.419 (inactive). Besides, the NADPH fluorescence slope in test [5] is -6.4e-05 (inactive). The slope in test [6] is 0.00438 (inactive).

As for `CCOC(=O)C1CCN(c2c(NCCN3CCN(c4ccccc4)CC3)c(=O)c2=O)CC1`, the cell count in test [1] stood at 533. Besides, the inhibition in test [1] is 7.8% (inactive); in test [3] it was -115% (inactive); in test [7], 1.01% (inactive); in test [8], 28.4% (inactive). In test [2], the inhibition of aggregation is 7.2% (inactive). The nuclei count in test [2] was found to be 96.5%; in test [3], 95.9%. Also, the fluorescence slope in test [4] is -0.6 (inactive). Also, the NADPH fluorescence slope in test [5] is -1.7e-05 (inactive). For the same compound, in test [6], the slope was 0.00543 (inactive).

As for `O=S1(=O)CC(N2CCOCC2)c2ccccc21` (centres undefined), the cell count in test [1] came out at 644. Besides, the inhibition in test [1] is -0.2% (inactive); in test [3], -26.3% (inactive); in test [7], 7.8% (inactive); in test [8] it was 12.8% (inactive). Besides, the inhibition of aggregation in test [2] is 8.1% (inactive). The nuclei count in test [2] amounted to 95.1%; in test [3] it was 112%. The fluorescence slope in test [4] is -0.52 (inactive). Further, the NADPH fluorescence slope in test [5] is -1.6e-05 (inactive). In addition, the slope in test [6] was 0.00437 (inactive).

Broadly, the inhibition is the change of the read-out against control, counted positive when it falls.
